# ALOX12 inh: blocks human arachidonate 12S-lipoxygenase; AID 1671190; Potency, µM (doses to about 108 µM), for inactives: at the highest dose activity change, negative = inhibition, actives largely listed as inhibitors; actives 1.1% (n = 580,000); purified 12hLO, xylenol orange hydroperoxide absorbance; P18054; note: potency is the fitted concentration of half-maximal effect; % is set by controls: 0 for no effect and ±100 for the full control effect
# Target sequence (P18054 whole entry, looked up): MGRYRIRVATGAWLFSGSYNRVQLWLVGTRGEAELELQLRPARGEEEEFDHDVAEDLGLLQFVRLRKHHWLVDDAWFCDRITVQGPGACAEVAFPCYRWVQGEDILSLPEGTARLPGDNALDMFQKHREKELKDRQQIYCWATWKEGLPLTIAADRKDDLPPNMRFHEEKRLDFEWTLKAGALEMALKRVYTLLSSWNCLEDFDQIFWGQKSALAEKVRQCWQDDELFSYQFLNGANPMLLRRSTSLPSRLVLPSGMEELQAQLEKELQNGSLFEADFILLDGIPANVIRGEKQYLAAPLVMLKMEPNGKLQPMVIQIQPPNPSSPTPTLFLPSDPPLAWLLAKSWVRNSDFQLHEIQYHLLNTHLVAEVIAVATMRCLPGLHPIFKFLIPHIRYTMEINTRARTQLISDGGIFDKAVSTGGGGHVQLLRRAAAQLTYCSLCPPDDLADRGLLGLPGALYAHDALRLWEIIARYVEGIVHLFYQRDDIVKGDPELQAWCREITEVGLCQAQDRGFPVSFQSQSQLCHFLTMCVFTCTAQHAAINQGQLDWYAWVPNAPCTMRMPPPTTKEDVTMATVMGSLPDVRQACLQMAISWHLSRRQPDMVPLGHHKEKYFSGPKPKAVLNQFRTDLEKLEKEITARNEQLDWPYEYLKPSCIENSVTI
#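 Hydroperoxide product was detected by ferrous iron/xylenol orange as the 573 to 405 nm absorbance ratio. Arachidonic acid at 40 uM (final) was turned over for 30 min at room temperature by 150 nM human 12hLO, pH 7.0 Hepes buffer, after 15 min compound preincubation.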
# Vif-APOBEC3F blk: Vif-A3F binding inhibition; HeLa A3F-eYFP + Vif (tagged APOBEC3F with the HIV-1 protein that degrades it), YFP fluorescence increase; Potency, µM (highest dose often 46.1 µM), without a hit: at the top dose activity, negative = active; actives 0.2% (n = 390,000); note: potency is the fitted concentration of half-maximal effect; % of control where 0% means no effect; nearly all actives have a fitted effect of over 65% in size
#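 HeLa cells stably expressing A3F-eYFP plus Vif, plated and incubated overnight at 37 deg C, then exposed to compounds overnight at 37 deg C. Blocked degradation read as raised yellow fluorescence (Ex 488/Em 500-530).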
# GRP78 ERSR act: ER stress response induction in glioma. Potency, µM, for the others: at the top dose activation, actives largely listed as activators. AID 602332. U87-MG GRP78 promoter luciferase reporter, 16 h. actives 0.02% (n = 420,000); note: potency is the fitted concentration of half-maximal effect; series mostly up to about 76 µM; % of control where 0% means no effect; nearly all actives have a fitted effect of over 35% in size
#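 Stably transfected U87-MG human glioma cells carrying a GRP78-based luminescent sensor were seeded at 1000 cells/well, pin-dosed with compounds and incubated 16 h. Luciferase reagent was then added, and end-point luminescence was read after 10 min at room temperature.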
# TRPML1 agonist: human mucolipin-1 channel agonism | actives 0.12% (n = 410,000) | TRPML1-expressing cells, Ca2+ dye fluorescence, FDSS | activation, % (test concentration not listed); in the data active = activation above about 50%; inconclusive = mostly about 30% to 49%; note: 0% is about no effect
#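 Tetracycline-induced TRPML1-DL cells are seeded and incubated overnight before loading with a no-wash Ca2+ dye and quencher. Agonist activity is taken from the 110 s fluorescence read following compound pin-transfer on an FDSS, before EC80 54-4 challenge.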
# TRPML1 inh: blocks the human TRPML1 channel. Q9GZU1. TRPML1-inducible cells, Ca2+ dye fluorescence, FDSS; stronger effect = lower value; inhibition of EC80 agonist-evoked calcium signal. activity change, negative = inhibition, % (concentration not given with the values). actives 0.02% (n = 390,000). AID 624415; in the data active = activity change below about -50%; inconclusive = between about -30% and that limit;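 note: stimulus is agonist 54-4 at its EC80 concentration; % is set by controls: 0 for no effect and ±100 for the full control effect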
#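 TRPML1-DL cells, Tet-induced overnight (~16 h, 37 °C) at 1,500 cells/well, were loaded with Ca8 no-wash dye plus quencher for 45-90 min at room temperature. Compounds were pinned during FDSS kinetic reading; agonist 54-4 at EC80 (4 uM final) then added.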
# Vif-A3G inh: blocks the Vif interaction with human APOBEC3G | HeLa A3G-eYFP + Vif (tagged APOBEC3G with the HIV-1 protein that degrades it), YFP fluorescence, overnight | actives 0.076% (n = 410,000) | Q9HC16 | Potency, µM (series often up to 46.1 µM), without a hit: at the top dose activity, negative = active, hits mostly inhibitors; note: potency is the fitted concentration of half-maximal effect; % is set by controls: 0 for no effect and ±100 for the full control effect; nearly all actives have a fitted effect of over 60% in size
#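 HeLa cells stably expressing Vif and C-terminally eYFP-tagged A3G, seeded overnight at 37 deg C, then exposed to compound by pintool overnight at 37 deg C. Rise in yellow fluorescence (Ex 488/Em 500-530, Acumen) marks blocked Vif-driven A3G degradation.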
# The depositor's hits bear a star; ? = inconclusive; · = not tested or not shown; [ ] = remark or other dose. Compounds with a hit are over-represented: about 1.3% of the library has one in this group of screens. Unless noted, calls come from the whole dose curve; as a rule, active = well fitted curve in the direction sought with a large enough effect; inconclusive = small, poorly fitted or top-dose-only effect, or another doubt; inactive = no such curve, though single readings can be large; an effect the other way counts as inactive or inconclusive.
SMILES,ALOX12 inh,Vif-APOBEC3F blk,GRP78 ERSR act,TRPML1 agonist,TRPML1 inh,Vif-A3G inh
COc1cc(Cl)ccc1-c1cccc(CCOc2cnc3c(ccn3CC(=O)O)c2)c1,-20.9%[176 µM],·,·,·,·,·
Cc1ccc(-c2cc(C(=O)NN3CCOCC3)c3cc(Br)ccc3n2)o1,?,8.9%,-5.4%,0.6,3.8,0.8%
COC(=O)[C@@H]1Cc2c([nH]c3ccccc23)[C@H]2C[C@@H](NCCCn3ccnc3)C[C@@H](c3ccccc3F)N21,40.6%,·,·,·,·,·
FC(F)(F)c1cccc(NC(=S)NCCc2c[nH]c3ccccc23)c1,39.8µM*,·,·,·,·,·
CC1CC(C)CN(CC(=O)c2c[nH]c3ccccc23)C1 (stereo not drawn),?,31.6µM*,-1.3%,1.2,5.7,?
CN(C)c1ccc(/C=C/c2nccc3ccccc23)cc1,·,·,-3.5%,?,·,11.2µM*
Fc1cccc(-c2nc(COc3ccccc3F)co2)c1,36.1%,·,·,·,·,·
COc1ccc(NC(=S)Nc2nc(CC(=O)Nc3ccccc3OC)cs2)cc1,?,-3.2%,-1.6%,0.0,26.7,3.2%
Cc1cc(C(=O)Nc2c(C(C)C)cccc2C(C)C)cs1,-2.6%,·,·,·,·,·
CCCCCCc1cc2cc(-c3cn4c(n3)sc3cc(OC)ccc34)c(=O)oc2cc1O,-5.0%,8.8%,-3.3%,2.8,-70.7*,5.7%
CNC(=S)N/N=C(\C)c1ccc(Cl)c(Cl)c1,39.8µM*,?,-3.8%,2.1,14.0,-3.7%
Cc1ccc(S(=O)(=O)N2[C@@H](c3ccc(C(C)(C)C)cc3)C(C(=O)O)=CC[C@H]2c2ccc(Cl)c(Cl)c2)cc1,35.5µM*,4.0%,-1.0%,-0.1,21.7,0.7%
COc1ccc(-c2csc(NC(=O)C(CC(=O)O)N3CCOCC3)n2)cc1 (stereo not drawn),-21.3%,5.3%,0.0%,0.1,-0.3,-9.1%
COCC(C)NC(=O)CCc1ncc(-c2ccc(C)c(C)c2)o1 (stereo not drawn),-12.0%,·,·,·,·,·
CC(=O)N(C)c1ccc(NC(=O)CCC2CCCC2)cc1,1.4%,·,·,·,·,·
Cc1ncc(CO)c(/C=N/NC(=S)Nc2ccc(Cl)c(Cl)c2)c1O,44.7µM*,-2.0%,-3.2%,0.8,-5.3,-10.0%
C/C(=N/Nc1ccccc1)c1ccc(Cl)s1,5.01µM*,·,·,·,·,·
O=C(O)C(Cc1ccccc1)N1C(=O)/C(=C/C=C/c2ccco2)SC1=S (stereo not drawn),5.62µM*,-5.0%,-1.9%,0.7,-5.3,3.4%
COc1cc(-c2cc(=O)c3ccc(O)cc3o2)cc(OC)c1OC,0.5%,·,·,·,·,·
Cc1ccc2c(c1)c1c3n2CCN(C(=O)CCl)C3CCC1 (stereo not drawn),11.2µM*,18.2%,-12.8%,-0.2,-7.1,-9.6%
c1ccc(C2(c3ccccc3)CCCN(Cc3ncccn3)C2)cc1,-18.5%,·,·,·,·,·
C#CCN1CCC(C(=O)N(C)Cc2ccc(Br)o2)CC1,28.0%,·,·,·,·,·
COc1cccc(CNc2ncc(-c3ccc(Br)cc3)n2C)c1,8.91µM*,1.4%,-4.2%,-0.3,-10.7,-0.7%
CC(C)NC(=S)N/N=C/C1=CCC2CC1C2(C)C (stereo not drawn),35.5µM*,-21.8%,-2.8%,2.0,32.6,-0.1%
CC(=O)Nc1ccc2nc(SCC(=O)O)sc2c1,150.2%,-1.8%,-5.4%,-0.1,18.4,-5.8%
SMILES,ALOX12 inh,Vif-APOBEC3F blk,GRP78 ERSR act,TRPML1 agonist,TRPML1 inh,Vif-A3G inh
OCC1(Cc2ccccc2)CCCN(Cc2cnn(-c3cccc(Cl)c3)c2)C1 (stereo not drawn),26.3%,·,·,·,·,·
Cc1c(C)n(-c2cccc(Cl)c2)c2ncnc(Cl)c12,-0.9%,·,·,·,·,·
CC[n+]1c(/C=C2\Sc3ccccc3N2C)ccc2cccc(C)c21,44.7µM*,-211.2%,-13.8%,29.5,-12.2,-17.6%
O=C(O)CCN(CCC(=O)O)c1ccc(/C=C/c2ccnc3ccccc23)cc1,·,·,-3.1%,19.7,·,-2.8%
O=C(/C=C/c1ccc(-c2ccccc2Cl)o1)c1ccccc1,20µM*,·,·,·,·,·
CN(C)c1ccc(CN2CC[C@H](c3nc4ccc(C(F)(F)F)cc4[nH]3)C2)cc1,-1.1%[176 µM],·,·,·,·,·
CN(C)C1(CNC(=S)NCCc2ccccc2)CCCCC1,22.4%,·,·,·,·,·
COc1ccc(N=C2NC(=O)/C(=C/C=C/c3ccccc3)S2)cc1,248.2%,4.8%,-2.1%,0.7,16.8,-8.5%
CN(C)CCCNc1cc(N2CCN(C3CCCCC3)CC2)c2noc3c2c1C(=O)c1ccccc1-3,6.8%,4.47µM*,-3.6%,-0.5,-5.9,?
CCC(N)(CC)c1cn(CC2CCCN(S(C)(=O)=O)C2)nn1 (stereo not drawn),20µM*,·,·,·,·,·
Cc1ccc(N=C2NC(=O)/C(=C/C=C/c3ccco3)S2)cc1,31.6µM*,?,1.0%,2.7,-4.9,?
COc1ccc(CCOC(=O)Cc2coc3cc(C)c(C)cc23)cc1,27.5%,·,·,·,·,·
CCCCN(CCC(=O)NCCc1ccccc1)C(=O)c1cc(C)oc1C,60.5%,·,·,·,·,·
CC1CCN(S(=O)(=O)c2ccc(NC(=O)Cn3cnc4c3c(=O)n(C)c(=O)n4C)cc2)CC1,3.5%,·,·,·,·,·
CC(C)Cn1c(C23CC4CC(CC(C4)C2)C3)n[nH]c1=S,28.2µM*,6.6%,-4.6%,0.3,-20.8,-0.2%
Cc1[nH]n(-c2ccccc2)c(=O)c1/C=N/Nc1nncc(-c2ccccc2)n1,15.8µM*,-0.8%,-0.6%,-0.4,-11.0,?
O=C(/C=C/c1ccc(-c2ccc(Cl)cc2Cl)o1)c1ccccc1,1.58µM*,·,·,·,·,·
N=C1/C(=C\c2ccc(-c3cccc(C(=O)O)c3)o2)C(=O)N=C2SC=C(c3ccccc3)N12,39.8µM*,-13.3%,-0.1%,·,·,-13.5%
Cc1nc2cc(NC(=O)c3cc(Cl)ccc3Cl)ccc2o1,-29.9%,·,·,·,·,·
CC1=CCC(C(C)C)=CC1,7.0%[176 µM],·,·,·,·,·
O=C(c1ccccc1)C1CCN(C(=O)c2ccc(C(F)(F)F)nc2)CC1,4.1%,·,·,·,·,·
Fc1ccc(CN2CCCCCC2)c(F)c1,?,6.3%,-4.9%,-0.2,-8.4,-1.4%
COc1cc(/C=C2\SC(=S)N(CCC(=O)Nc3ccccn3)C2=O)cc(OC)c1OC,-8.3%,25.1µM*,-3.0%,-0.6,-5.4,-21.4%
S=C(NCc1ccc(Cl)cc1Cl)NC1CCCCC1,39.8µM*,0.0%,-4.8%,2.3,-16.0,-4.3%
